This note sets out measurements from PubChem BioAssay.

Assay [1] is described as follows: resazurin metabolic signal in HepG2 cells – cell-based, resazurin fluorescence, 24 h, PK04 Diversity Set, profiling panel (AID 1172). Also: test concentration not given here. The settings on record: HepG2 viability, higher = more signal. For orientation: Alamar Blue is a resazurin reagent that responds to reducing activity.
Assay [2] is described as follows: budding yeast growth changes without added modifier – OD600, strain BY4716, 24 h, basal condition, primary screen (AID 1173). The following applies: S. cerevisiae BY4716 growth, OD600, 24 h; higher = more signal, called active from +8 up or from −8 down.
The nature of assay [3]: viability profiling in MM1S myeloma cells – cell-based, resazurin fluorescence, basal, 24 h, PK04 Diversity Set, profiling panel (AID 1174).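 Also: MM1S multiple myeloma cell line; test concentration not given here.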 The settings on record: higher = more signal, called active from +8 up or from −8 down.
In assay [4] the target is Dihydroorotate dehydrogenase (quinone), mitochondrial (Plasmodium falciparum (isolate 3D7)) (UniProt Q08210). As to the kind of experiment: inhibition of P. falciparum DHODH – biochemical, C-terminal His tag, absorbance 600 nm, primary screen (AID 1175).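 Also: recombinant parasite enzyme with a five histidine tag at its C terminus; test concentration not given here.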 The settings on record: PfDHODH enzyme, DCIP absorbance 600 nm; higher = more signal, called active from +8 up or from −8 down.

Assay [5] is described as follows: inhibition of PAO1 biofilm formation – strain PAO1, LB-PBS medium, absorbance 600 nm, primary screen (AID 1176). Also: test concentration not given here. The following applies: P. aeruginosa PAO1 growth/biofilm, A600, 12 h; higher = more signal.
Assay [6] can be described thus: growth modulation of vineyard yeast isolate – strain RM11-1a, OD600, basal, 24 h, primary screen (AID 1177).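 Also: cultures grown under basal conditions with no added stressor; test concentration not given here.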 The following applies: S. cerevisiae RM11-1a growth, OD600, 24 h; higher = more signal, called active from +8 up or from −8 down.
The nature of assay [7]: growth of efflux-deficient E. coli DRC39 – strain DRC39, OD650, 24 h, E. coli filamentation inducers, primary screen (AID 1178).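 Also: growth measured as culture turbidity by optical density at 650 nm; test concentration not given here.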 The following applies: E. coli DRC39 acrAB, higher = more signal, called active from +8 up or from −8 down.
Assay [8] is described as follows: growth of efflux-deficient E. coli DRC39 – strain DRC39, OD650, 48 h, E. coli filamentation inducers, primary screen (AID 1179).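 Also: screen aims at cell division blockers that make cells filament.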 The following applies: E. coli DRC39 delta-acrAB growth, higher = more signal, called active from +8 up or from −8 down.
Assay [9] is described as follows: viability profiling in RPMI8226 myeloma cells – cell-based, resazurin fluorescence, basal, 24 h, PK04 Diversity Set, profiling panel (AID 1180).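 Also: RPMI8826 multiple myeloma cell line at 5000 cells per well; test concentration not given here.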 The following applies: higher = more signal.
Assay [10] concerns the target E3 ubiquitin-protein ligase XIAP (Homo sapiens) (UniProt P98170). The assay is described as follows: small molecules binding XIAP protein – biophysical, small-molecule microarray, fluorescence 635 nm, primary screen (AID 1181).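 Also: score merges 667 nm emission and signal to noise over triplicate slides.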 The following applies: higher = more signal.

Activity calls are given as the source filed them. Unless noted, no rule for the calls is given here.

E3 ubiquitin-protein ligase XIAP (Homo sapiens), sequence (P98170 whole entry, looked up): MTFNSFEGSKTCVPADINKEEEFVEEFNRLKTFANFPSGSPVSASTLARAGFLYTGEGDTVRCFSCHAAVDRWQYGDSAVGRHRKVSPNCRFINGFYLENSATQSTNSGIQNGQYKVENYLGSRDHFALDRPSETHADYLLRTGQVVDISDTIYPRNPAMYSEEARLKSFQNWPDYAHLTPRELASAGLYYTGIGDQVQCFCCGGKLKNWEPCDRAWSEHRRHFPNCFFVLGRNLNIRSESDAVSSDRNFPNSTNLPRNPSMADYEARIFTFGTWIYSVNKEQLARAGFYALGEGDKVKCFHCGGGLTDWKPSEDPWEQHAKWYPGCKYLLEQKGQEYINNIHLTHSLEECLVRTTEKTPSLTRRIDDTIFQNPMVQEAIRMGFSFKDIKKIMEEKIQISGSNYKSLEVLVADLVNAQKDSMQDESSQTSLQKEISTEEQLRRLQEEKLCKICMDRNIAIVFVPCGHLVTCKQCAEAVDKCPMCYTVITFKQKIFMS
Dihydroorotate dehydrogenase (quinone), mitochondrial (Plasmodium falciparum (isolate 3D7)), sequence (Q08210 whole entry, looked up): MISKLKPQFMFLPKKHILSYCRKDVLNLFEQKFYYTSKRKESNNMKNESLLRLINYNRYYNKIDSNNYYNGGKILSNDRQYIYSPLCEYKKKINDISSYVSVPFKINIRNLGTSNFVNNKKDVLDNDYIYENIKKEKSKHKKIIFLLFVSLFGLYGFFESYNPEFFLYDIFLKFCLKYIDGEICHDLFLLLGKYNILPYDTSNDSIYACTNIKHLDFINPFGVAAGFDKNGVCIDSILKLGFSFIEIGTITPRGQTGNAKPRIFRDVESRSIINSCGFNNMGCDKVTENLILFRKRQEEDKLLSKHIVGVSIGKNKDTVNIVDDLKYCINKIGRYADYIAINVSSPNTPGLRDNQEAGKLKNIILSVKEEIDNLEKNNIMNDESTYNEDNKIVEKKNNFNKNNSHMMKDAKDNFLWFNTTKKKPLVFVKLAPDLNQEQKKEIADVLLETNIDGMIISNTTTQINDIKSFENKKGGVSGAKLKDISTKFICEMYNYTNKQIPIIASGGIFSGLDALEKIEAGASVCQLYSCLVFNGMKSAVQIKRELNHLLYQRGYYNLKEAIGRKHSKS

`C=CCC(OC(C)=O)[C@@H]1[C@@H](N(Cc2cc3ccccc3o2)C(=O)c2ccc(C)cc2)c2cc(OCCCO)ccc2N1C(=O)Cc1ccc2ccccc2c1` (stereo not given in full): the z-score in [1] was 0.85; in [2] it was 0.0206 (inactive); in assay [3] it was -0.589 (inactive); in assay [5], -0.501 (inactive); in assay [6] it was 0.554 (inactive); in [7], 0.964 (inactive). In addition, the z-score in assay [8] was 1.08 (inactive); in [9], 0.305. Besides, the values for the composite z-score in [4] and in assay [10] were 0.507 (inactive) and 0.162, respectively.
Consider `COC(=O)[C@@]1(Cc2ccccc2)[C@H]2c3cc(C(=O)N4CCCC4)n(Cc4ccsc4Br)c3C[C@H]2CN1C(=O)c1ccccc1`, for which the z-score in [1] is -1.08; in assay [2], 0.666 (inactive); in assay [3], -0.686 (inactive); in assay [5], -0.0703 (inactive); in [6] it was 1.15 (inactive); in assay [7] it was -0.28 (inactive). In addition, the z-score in assay [8] is 0.139 (inactive); in assay [9] it was -3.12. The composite z-score in [4] is -0.876 (inactive); in assay [10], 0.218.
For `COCCOC(=O)N1C(=O)[C@@]2(c3cc(C#CC4(O)CCCCCC4)ccc31)[C@H](C(=O)N1CCCCCCC1)[C@H]1C(=O)O[C@H](c3ccccc3)[C@H](c3ccccc3)N1[C@@H]2c1ccc(OCCO)cc1`, the z-score is 0.304 in [1]; 0.397 (inactive) in assay [2]; 0.67 (inactive) in assay [3]; 2.03 (inactive) in [5]; 1.51 (inactive) in assay [6]; -0.151 (inactive) in [7]. Further, the z-score in assay [8] was 0.201 (inactive); in assay [9], 0.918. Besides, the composite z-score in assay [4] was -2.1 (inactive); in assay [10], 0.293.
As for `CN(C)CCCNC(=O)[C@@H]1c2ccccc2C(=O)N(Cc2ccc(OC(F)(F)F)cc2)[C@H]1c1ccc(CO)cc1`, the z-score in assay [1] is -0.39; in [2], 0.0639 (inactive); in assay [3] it was 0.983 (inactive); in [5], 0.407 (inactive); in [6] it was 1 (inactive); in assay [7], 0.897 (inactive). The z-score in [8] was -0.193 (inactive); in assay [9] it was 0.818. Further, the values for the composite z-score in assay [4] and in [10] were 0.853 (inactive) and -0.117, respectively.
`C[n+]1ccc(CCCO)cc1`: the z-score in assay [1] was -0.744; in [2], 0.883 (inactive); in assay [3] it was -0.255 (inactive); in assay [5] it was -0.199 (inactive); in assay [6] it was 0.684 (inactive); in [7] it was -1.02 (inactive). Also, the z-score is -1.1 (inactive) in assay [8] and -0.551 in assay [9]. Further, the composite z-score in [4] was -4.35 (inactive); in [10], 0.769.
In the case of `CC=CC(O)C1C=CC2C(=O)N(c3ccccc3)C(=O)C2N1Nc1ccc([N+](=O)[O-])cc1` (stereo not given), the z-score is -0.0211 in assay [1]; 0.0621 (inactive) in assay [2]; -0.156 (inactive) in [3]; 0.71 (inactive) in assay [5]; -0.372 (inactive) in assay [6]; -1.19 (inactive) in [7]. The z-score was -0.279 (inactive) in [8] and 0.0388 in [9]. Moreover, the composite z-score in [4] was -0.213 (inactive); in assay [10], -0.0807.
Consider `CN(C)C(=O)[C@@]1(Cc2ccccc2N=[N+]=[N-])COC(c2ccc(OCCCO)cc2)=N1`, for which the z-score in assay [1] was 1.44; in assay [2], -4.24 (inactive); in assay [3], -0.0135 (inactive); in [5] it was -0.497 (inactive); in assay [6], 0.481 (inactive); in assay [7] it was 0.632 (inactive). Further, the z-score is 1.42 (inactive) in [8] and 0.816 in assay [9]. Further, the composite z-score was 0.369 (inactive) in [4] and 0.194 in assay [10].
As to `COCCOC(=O)N1C(=O)[C@@]2(c3cc(C#CC4=CCCCC4)ccc31)[C@H](c1ccc(O)cc1)N1[C@H](c3ccccc3)[C@H](c3ccccc3)OC(=O)[C@H]1[C@@H]2C(=O)Nc1nc2ccccc2s1`, the z-score in assay [1] was -0.477; in assay [2] it was 0.175 (inactive); in [3], 0.0007 (inactive); in assay [5], 1.44 (inactive); in assay [6], 0.297 (inactive); in [7], -0.61 (inactive). Further, the z-score was 0.0717 (inactive) in [8] and -0.0867 in assay [9]. Also, the composite z-score in assay [4] was -0.399 (inactive); in assay [10], 0.0114.
Regarding `COC(=O)[C@@]1(Cc2ccccc2)[C@H]2c3cc(C(=O)N4CCCC4)[nH]c3C[C@H]2CN1C(=O)c1ccccc1`, the z-score was -0.6 in [1]; 0.146 (inactive) in [2]; -0.89 (inactive) in assay [3]; 0.026 (inactive) in assay [5]; 0.198 (inactive) in assay [6]; -0.79 (inactive) in assay [7]. Further, the z-score is -0.548 (inactive) in assay [8] and -0.183 in assay [9]. Besides, the composite z-score in assay [4] is -0.171 (inactive); in assay [10], -0.247.
In the case of `C=CCN1C(=O)[C@@]2(O[C@@H](CCO)[C@H]([Si](C)(C)c3ccc(OC)cc3)[C@H]2C)c2cc(N3C(=O)c4ccccc4Oc4ccccc43)ccc21`, the z-score in [1] is -6.08; in assay [2], -0.0065 (inactive); in assay [3], -8.62 (active); in assay [5] it was 1.95 (inactive); in [6], 3.35 (inactive); in [7], 2.24 (inactive). For the same compound, the z-score in assay [8] was 1.9 (inactive); in assay [9] it was -6.24. The values for the composite z-score in assay [4] and in assay [10] were 0.614 (inactive) and -0.172, respectively.
For `C=CCNC(=O)[C@@H]1[C@H]2C(=O)O[C@H](c3ccccc3)[C@H](c3ccccc3)N2[C@H](c2ccccc2OCCO)[C@@]12C(=O)N(C(=O)OCCOC)c1ccc(C#CC3=CCCCC3)cc12`, the z-score was 0.402 in assay [1]; 0.466 (inactive) in assay [2]; -1 (inactive) in assay [3]; 2.19 (inactive) in [5]; 1.08 (inactive) in assay [6]; 0.368 (inactive) in [7]. Further, the figures for the z-score in [8] and in assay [9] were 0.628 (inactive) and -1.31, respectively. Besides, the values for the composite z-score in assay [4] and in assay [10] were -0.458 (inactive) and 0.0683, respectively.
Turning to `O=C1NC(=O)C2C1C=CC(C(O)c1ccc(Br)cc1)N2Nc1ccccn1` (stereo not given), the z-score in assay [1] is -0.917; in [2], 0.154 (inactive); in assay [3], -0.817 (inactive); in assay [5], 1.45 (inactive); in assay [6] it was -1.44 (inactive); in [7], 0.421 (inactive). The results for the z-score in assay [8] and in [9] were 0.956 (inactive) and -0.913, respectively. In addition, the composite z-score is -0.347 (inactive) in assay [4] and 0.367 in assay [10].
